According to PubChem BioAssay AID1159580 (chemical genetic matrix, 2015):
Values joined by “and” are separate entries in the source; they are usually repeats but may differ in a detail not shown here. Identical values can stand only once. Out of some 5,500 compounds screened, about 2,000 (36%) were called active. About 18% were inconclusive and are not listed. Cut-off read from the data, not from the text of the source: active = normalized growth mostly below about 0.91 (no sharp cut-off); inconclusive = no clear call, values can overlap the other calls; inactive = mostly above about 0.92. The list shows a part of the results.

Assay: chemical genetic growth profiling, strain panel (AID 1159580);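 note: tested at 20 µM; growth read once vehicle control cultures reached saturation at 30 °C; 1 = growth at the plate median or of vehicle wells; lower values mean less growth of the strain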
Settings: S. cerevisiae deletion strains, growth OD

Measured: normalized growth

CNC(=O)CSP(=S)(OC)OC
inactive: locus YAL013W, strain DEP1, hits give low values 1.02 | locus YAL021C, strain ccr4, hits give low values 1.01 | locus YAL026C, strain drs2, hits give low values 1.01 | locus YAL030W, strain snc1, hits give low values 1.01 | locus YBL061C, strain skt5, hits give low values 1.03 | locus YBR009C, strain hhf1, hits give low values 0.999 | locus YBR021W, strain FUR4, hits give low values 0.994 | locus YBR023C, strain chs3, hits give low values 1.03 | locus YBR171W, strain sec66, hits give low values 1.03 | locus YBR229C, strain ROT2, hits give low values 1.01 | locus YBR231C, strain swc5, hits give low values 1.01 | locus YBR279W, strain paf1, hits give low values 1.01 | locus YCL011C, strain gbp2, hits give low values 1.02 | locus YCL016C, strain dcc1, hits give low values 1.02 | locus YCL029C, strain bik1, hits give low values 1.01 | locus YCL061C, strain MRC1, hits give low values 1.01 | locus YCL069W, strain vba3, hits give low values 1.02 | locus YCR088W, strain abp1, hits give low values 1.01 | locus YDL005C, strain med2, hits give low values 1.03 | locus YDL035C, strain GPR1, hits give low values 1.02 | locus YDL040C, strain nat1, hits give low values 1.02 | locus YDL074C, strain BRE1, hits give low values 0.971 | locus YDL101C, strain DUN1, hits give low values 1 | locus YDL134C, strain PPH21, hits give low values 1 | locus YDL185W, strain tfp1, hits give low values 1.03 | locus YDL192W, strain arf1, hits give low values 1.02 | locus YDR001C, strain nth1, hits give low values 1.01 | locus YDR069C, strain doa4, hits give low values 1.02 | locus YDR101C, strain arx1, hits give low values 1.02 | locus YDR137W, strain rgp1, hits give low values 1.03 | locus YDR150W, strain NUM1, hits give low values 1.01 | locus YDR159W, strain sac3, hits give low values 1.02 | locus YDR162C, strain NBP2, hits give low values 1.01 | locus YDR195W, strain ref2 0.99 | locus YDR297W, strain sur2, hits give low values 1.01 | locus YDR318W, strain mcm21, hits give low values 1.02 | locus YDR334W, strain swr1, hits give low values 1.02 | locus YDR335W, strain msn5, hits give low values 1.01 | locus YDR388W, hits give low values 1.02 | locus YDR392W, strain spt3, hits give low values 1.01 | locus YDR502C, strain sam2, hits give low values 1.02 | locus YEL003W, strain gim4, hits give low values 1.01 | locus YEL037C, strain rad23, hits give low values 1.02 | locus YEL061C, strain CIN8 (second series), hits give low values 1.01 | locus YEL061C, strain CIN8, hits give low values 1.01 | locus YER015W, strain faa2, hits give low values 1.02 | locus YER016W, strain bim1, hits give low values 1.02 | locus YER110C, hits give low values 1.02 | locus YER111C, strain swi4, hits give low values 1.01 | locus YER155C, strain BEM2 (second series), hits give low values 1.02 | locus YER155C, strain BEM2, hits give low values 1.01 | locus YER167W, strain BCK2, hits give low values 1.01 | locus YFR010W, strain ubp6, hits give low values 1.01 | locus YGL078C, strain dbp3, hits give low values 1.02 | locus YGL086W, strain mad1, hits give low values 1.01 | locus YGL167C, strain pmr1, hits give low values 1.02 | locus YGL173C, strain kem1, hits give low values 1.02 | locus YGL227W, strain vid30, hits give low values 1.01 | locus YGL240W, strain doc1, hits give low values 1 | locus YGL248W, strain PDE1, hits give low values 1 | locus YGL253W, strain hxk2, hits give low values 1.03 | locus YGR078C, strain PAC10, hits give low values 1.02 | locus YGR135W, strain pre9, hits give low values 1.01 | locus YGR229C, strain SMI1, hits give low values 1.03 | locus YGR252W, strain gcn5, hits give low values 0.995 | locus YHR013C, strain ard1, hits give low values 1.01 | locus YHR027C, strain rpn1, hits give low values 1.02 | locus YHR030C, strain SLT2, hits give low values 1.03 and 1.08 | locus YHR079C, strain IRE1 (second series), hits give low values 1.02 | locus YHR079C, strain IRE1, hits give low values 1.04 | locus YHR094C, strain hxt1, hits give low values 1.02 | locus YHR129C, strain ARP1, hits give low values 1.01 | locus YHR142W, strain chs7, hits give low values 1.03 | locus YHR200W, strain rpn10, hits give low values 1.02 | locus YIL066C, strain RNR3, hits give low values 1.04 | locus YIL073C, strain SPO22, hits give low values 1.09 | locus YIL125W, strain kgd1, hits give low values 1.01 | locus YIR030C, strain dcg1, hits give low values 1.03 | locus YJL092W, strain hpr5, hits give low values 1.01 | locus YJL095W, strain BCK1 (second series), hits give low values 1.03 | locus YJL095W, strain BCK1, hits give low values 1 and 1.08 | locus YJL115W, strain asf1, hits give low values 1.01 | locus YJL129C, strain trk1, hits give low values 1.03 | locus YJL134W, strain LCB3, hits give low values 1 | locus YJL154C, strain vps35, hits give low values 1.01 | locus YJL164C, strain tpk1, hits give low values 1.02 | locus YJL166W, strain qcr8, hits give low values 1 | locus YJL168C, strain set2, hits give low values 1.02 | locus YJL187C, strain SWE1 (second series), hits give low values 1.02 | locus YJR043C, strain POL32, hits give low values 0.998 | locus YJR066W, strain TOR1, hits give low values 0.992
